Most compounds without a hit are left out; they make up all but 13% or so of the library.
Cycloheximide cs – affects cycloheximide protein synthesis inhibition readout, counter-screen; cell reporter, cycloheximide protein synthesis inhibition counterscreen; max response, %; 12% of 300,000 active; AID 2314; in the data active = max response mostly above about 13%, no sharp cut-off; inactive = mostly below about 14%; note: read at 38.3 µM for the half of the compounds with a filed dose; 0% is about no effect
LASV entry inh – blocks Lassa virus binding to or entry into cells | AID 540256 | Potency, µM (highest dose often 37.9 µM), inactives show top-dose activity change, negative = inhibition, actives largely listed as inhibitors | Lassa virus pseudotype entry inhibition, cell reporter | 1.2% of 300,000 active; calls by dose curve; tested in HEK293 cells; note: potency is the fitted concentration of half-maximal effect; % is set by controls: 0 for no effect and ±100 for the full control effect; nearly all actives have a fitted effect of over 50% in size
FMDV inh – antivirals against foot and mouth disease virus; FMDV antiviral cell-based qHTS; Potency, µM (doses to about 57.9 µM), inactives show top-dose activity change, negative = inhibition, most hits filed as inhibitors; 1.2% of 410,000 active; AID 1159524; calls by dose curve; tested in HEK293T cells; note: read-out not given here; potency is the fitted concentration of half-maximal effect; % is set by controls: 0 for no effect and ±100 for the full control effect; nearly all actives have a fitted effect of over 45% in size
HCV inh – HCV inhibition. Huh7.5.1 HCVcc-Cre infection, luciferase reporter, 44 h. Potency, µM (series often up to 41.8 µM), without a hit: at the highest dose activity change, negative = inhibition, most hits filed as inhibitors. AID 651820. 3.4% of 340,000 active; active = well fitted inhibition curve with a large enough effect; inconclusive = small, poorly fitted or top-dose-only effect, or another doubt; inactive = no such curve, though single readings can be large or run the other way; note: potency is the fitted concentration of half-maximal effect; % is set by controls: 0 for no effect and ±100 for the full control effect
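Cells seeded at 1,000/well and cultured 4 h, then compounds added followed by HCVcc-Cre virus (~0.5 moi). After 44 h further culture, luciferase substrate was added, plates held 15 min at room temperature, and luminescence read for 15 sec.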
Shiga inhibitor – Shiga toxin inhibition; 9.2% of 290,000 active; inhibition, % at 38.7 µM; Vero cells, Shiga toxin protein synthesis inhibition reporter; in the data active = inhibition mostly above about 28%, no sharp cut-off; inactive = mostly below about 43%; note: 0% is about no effect
MARV entry inh – inhibitors of Marburg virus binding or cell entry | Marburg virus pseudotyped entry inhibition, cell reporter | Potency, µM (series often up to 37.8 µM), for the others: at the top dose activity change, negative = inhibition, most hits filed as inhibitors | 1.8% of 300,000 active | AID 540276; calls by dose curve; tested in HEK293 cells; note: potency is the fitted concentration of half-maximal effect; % is set by controls: 0 for no effect and ±100 for the full control effect
An asterisk follows results filed as active; ? = inconclusive; · = no result shown; [ ] = remark or other dose.

SMILES | Cycloheximide cs | LASV entry inh | FMDV inh | HCV inh | Shiga inhibitor | MARV entry inh
C/C=C/c1ccc(OCCOc2cc(C=O)ccc2OC)c(OC)c1 | 52* | 16% | 44% | -15% | 62* | -11%
Cn1cc(-c2nnc(-c3ccccc3)o2)c2ccccc21 | 59* | ? | 16% | -17% | 146* | -5%
c1coc(-c2nc3ccccc3s2)c1 | · | 19%[46.1 µM] | 30% | 22% | · | ?
COc1ccc(C(=O)CCC(=O)Nc2cccc(C(C)=O)c2)cc1 | · | 27%[46.1 µM] | -12% | · | · | ·
CS(=O)(=O)c1ccc(-n2c(=O)n(Cc3ccccc3)c(=O)c3[nH]cnc32)cc1 | -4 | · | -4% | 11% | -4 | ·
COc1ccc(CN2CCCC(C(=O)N3CCc4ccccc4C3)C2)cc1OC (centres undefined) | -4 | · | -29% | -9% | -9 | ·
CCOC(=O)NC(=O)CN1C(=O)NC(C)(c2ccccc2)C1=O (centres undefined) | 7 | -7% | 16% | 22% | -9 | 20%
O=C(C(=O)N1CCc2ccccc2C1)c1cn(CC(=O)N2CCCCC2)c2ccccc12 | -1 | ? | 8% | 6% | -11 | ?
O=C(c1cc(-c2cccc(O)c2)on1)N1CCCCCC1 | 37* | ? | 22% | -3% | 112* | ?
C/C=C/c1ccc(OCCCNC(C)CC)c(OC)c1 (centres undefined) | 2 | 3% | -8% | -17% | -3 | ?
O=C(NC(=S)Nc1ccc(S(=O)(=O)N2CCCC2)cc1)c1cccs1 | 13 | -16% | ? | 1% | 0 | 4%
O=C(O)c1ccc(N=Cc2c(O)ccc3oc4c(c23)CCCC4)cc1 | 17* | · | -27% | ? | 31 | ·
O=C(NC(=S)Nc1ccccc1N1CCCCC1)c1cccs1 | 1 | 4% | ? | ? | -14 | -10%
CCOC(=O)Cc1c(C)nc2c(-c3ccc(Cl)cc3)cnn2c1C | 18 | 23% | 15% | -10% | 49* | 9%[46.1 µM]
Nc1nc(CN2CCCCCC2)nc(Nc2ccccc2)n1 | -1 | 10% | 6% | -1% | -5 | -8%
Cc1ccc(NC(=O)CCNC(=O)c2ccccc2)cc1F | 18 | 9%[46.1 µM] | 3% | -7% | 26 | 22%[46.1 µM]
Cc1ccc(S(=O)(=O)Nc2ccc(NC(=O)c3c(F)c(F)c(F)c(F)c3F)cc2)cc1 | -3 | · | -14% | 13µM* | -6 | ·
O=C(NCC1CCCO1)c1cccc(NC(=O)c2ccccc2)c1 (centres undefined) | 2 | 3%[46.1 µM] | -7% | 5% | -21 | ?
COc1ccc(C(NC(=O)c2c(F)c(F)c(F)c(F)c2F)c2ccccc2)cc1 (centres undefined) | -5 | 22µM* | ? | ? | -9 | ?
Cc1cc2cc(CCNC(=O)C(=O)c3c[nH]c4ccccc34)c(=O)[nH]c2cc1C | -2 | 13µM* | 1% | -18% | -2 | ?
CC(=C/c1ccc(C(C)C)cc1)/C=N/NC(=O)Cn1nc(C)cc1C | 18* | -2% | -5% | 4% | 65 | 4%
O=C1CC[C@@H](OCc2ccccc2)CCN1CC[C@H](Sc1ccccc1)c1ccccc1 | 11* | · | 4% | -22% | 15 | ·
Cc1cc(Cl)ccc1OC(C)C(=O)Nc1cccc(S(=O)(=O)N2CCOCC2)c1 (centres undefined) | · | · | -1% | · | · | ·
CC(O)(c1ccccc1)c1nc(-c2cccc(F)c2)cs1 (centres undefined) | · | · | 0% | · | · | ·
COCCCn1c(-c2ccc(S(=O)(=O)N3CCOCC3)cc2)csc1=Nc1ccccc1 | 10 | -3%[46.1 µM] | 11µM* | ? | -8 | 27%
SMILES | Cycloheximide cs | LASV entry inh | FMDV inh | HCV inh | Shiga inhibitor | MARV entry inh
Brc1ccccc1-c1nc(-c2ccccc2)no1 | 55* | · | · | 14% | 79* | -1%
Cc1cc(C)c2nc(N3CCC(C(=O)NCCCN4CCCC4=O)CC3)sc2c1 | -1 | · | -7% | -20% | -10 | ·
CC(C)CC(=O)NCC(c1ccc2c(c1)OCO2)N1CCN(c2ccccc2)CC1 (centres undefined) | · | 9%[46.1 µM] | -16% | · | · | ·
CC(C)=C1CCC(C)CC1=NNC(N)=S (centres undefined) | · | ? | ? | ? | · | -13%
C[C@@H](NC(=O)c1coc(=O)c(Br)c1)c1ccccc1 | 20* | ? | 40µM* | ? | 26 | ?
O=C(Nc1ccccc1Cl)c1cccc(NC(=O)c2cccs2)c1 | 15 | -7% | -2% | · | 15 | -18%
NC1=NC(=O)C(Cc2ccccc2)S1 (centres undefined) | 0 | 17% | -1% | 24% | -24 | 3%[46.1 µM]
Cc1nc(-c2cccc(NC(=O)c3ccc(-n4nccc4C)cc3)c2)cs1 | · | ? | 22µM* | 10µM* | · | -72%
COc1cccc(NC(=O)Nc2ccc(C)c(Cl)c2)c1 | 45* | 23% | 39% | -21% | 78* | 1%[46.1 µM]
Cc1cnc(C(=O)OCC(=O)Nc2ncc(Cl)cc2Cl)cn1 | · | · | -25% | -10% | · | ·
CCCC12CN3CCN(CC(C3)/C1=N\NC(=O)c1ccccc1N)C2 | 25* | -1% | 38% | 12% | 38* | ?
Cc1ccnc(NC(=O)c2ccccc2NC(=O)c2ccccc2)c1 | 2 | 0% | 15% | ? | -3 | -12%
CC(C)Oc1ccc(C(=O)Nc2ccc(N3CCCCC3)cc2)cc1 | -2 | 1% | -24% | -14% | 22 | ?
CC(=O)Nc1ccc(NC(=O)c2oc3ccc4c(c3c2C)C(=O)CC(C)(C)O4)cc1 | · | -13%[46.1 µM] | 21% | · | · | ·
CCC(NC(=O)c1ccccc1NC(=O)c1ccco1)C(=O)NNC(=O)c1ccncc1 (centres undefined) | 5 | · | -3% | ? | 13 | ·
COc1ccccc1C(=O)OCC(=O)Nc1ccc(OC(F)F)cc1 | 21* | 18% | -1% | ? | 93* | 24%
CCc1c(C)nc2cc(-c3ccc(OC)c(OC)c3)nn2c1N1CCC(C)CC1 | 12 | 25% | 13% | -9% | 132 | 1%
CC(C)Oc1cccc(C(=O)Nc2ccccc2N2CCOCC2)c1 | 14 | -16% | 8% | ? | 21 | -9%
CCN1/C(=C/c2cccc[n+]2C)Sc2ccc(OC)cc21 | 2 | · | ? | 3.5µM* | -9 | 8%
Cc1nc(Nc2ccccc2F)c2oc3ccccc3c2n1 | 32* | -15% | 33% | ? | 69* | ?
CC1CCCCN1C(=O)CSc1nnc(-c2ccccc2O)o1 (centres undefined) | 21* | ? | 34% | -2% | 56* | ?
COc1ccc(NC(=O)C2(c3ccc(NC(=O)c4ccc(OC)c(OC)c4)cc3)CCCC2)cc1 | -1 | -8% | 5% | ? | -4 | -1%
Cc1ccccc1SCC(=O)NNC(=O)c1ccccc1O | 3 | · | 0% | ? | -4 | ·
O=C(NCCc1ccccc1)c1cnc2ccccn2c1=O | 41* | ? | · | 0% | 57* | ?
Cc1cc(C)n2cc(-c3ccc(Cl)cc3)c(C(=O)O)c2n1 | 22* | -1% | 32% | -9% | 51* | 20%
CCCOc1ccc(C(=O)Nc2cccc(-c3nc4ccccc4[nH]3)c2)cc1 | · | -17%[46.1 µM] | ? | · | · | 1%[46.1 µM]

High-throughput results from PubChem.
